From the supplement of paper PMC5407854, “Inhibitor of ppGalNAc-T3-mediated O-glycosylation blocks cancer cell invasiveness and lowers FGF23 levels” (eLife, 2017) come the findings set out here.

In all, about 1,700 compounds were measured (“T2 sensor activation Q score (MG/GFP ratio z-score vs DMSO controls)”: median about 0.3, highest 2% from about 1.9 on). The sample as a whole holds a higher share of the highest values than the screen did.

This assay has as its system ppGalNAc-T2 sensor. Kind of assay: T2 sensor activation Q score (MG/GFP ratio z-score vs DMSO controls) (SD units); higher = more sensor activation (inhibition of ppGalNAc-T2 glycosylation). Particulars: HEK293 sensor cells; 10 µM; 6 h. The method, then:
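Cells were treated with compound at 10 uM for 6 h, then MG/GFP ratio was read by flow cytometry (10,000 cells per well, duplicate wells). Q = (R - R_neg)/SD_neg relative to DMSO vehicle controls; the signal rises when the glycosyltransferase is inhibited.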
Regarding `c1cc(C2N3CCCN2CC3)ccn1` (stereo not given), the “T2 sensor activation Q score” value is -0.3.

Consider `COC[C@H]1OC(=O)c2coc3c2[C@@]1(C)C1=C(C3=O)[C@@H]2CCC(=O)[C@@]2(C)C[C@H]1OC(C)=O`, for which the “T2 sensor activation Q score” value was determined as 2.1.

Regarding `COc1ccc2c(c1O)[C@]13CCN(C)[C@H](C2)[C@@H]1CCC(=O)C3`, the “T2 sensor activation Q score” value came to -0.1.

With `C=CCN1CCC23c4c5ccc(O)c4OC2C(=O)CCC3(O)C1C5` (stereo not given), the “T2 sensor activation Q score” value is 2.2.

Regarding `O=C1CCC2(O)[C@@H]3Cc4ccc(O)c5c4[C@]2(CCN3Cc2ccoc2)C1O5` (stereo not given in full), the “T2 sensor activation Q score” value is 0.3.

`CC(C)CC(NC=O)C(=O)O.COc1cc2c(cc1OC)C13CCN4CC5=CCOC6CC(=O)N2C1C6C5CC43` (stereo not given): the “T2 sensor activation Q score” value was 1.3.

As to `Cc1ccccc1-n1c(C=Cc2ccccn2)nc2ccccc2c1=O`, the “T2 sensor activation Q score” value is -1.

Consider `Cc1ncc([N+](=O)[O-])n1CCOC(N)=O`, for which the “T2 sensor activation Q score” value is -0.85.

Turning to `Cc1c(CCN)ccc2c1[nH]c1ccccc12`, the “T2 sensor activation Q score” value is 0.7.

Consider `Cn1cnc([N+](=O)[O-])c1Sc1n[nH]c(N)n1`, for which the “T2 sensor activation Q score” value is 1.8.

For the molecule `CC12CCC3c4ccc(OC(=O)N(CCCl)CCCl)cc4CCC3C1CCC2O` (stereo not given), the “T2 sensor activation Q score” value was -0.35.

Regarding `O=C1N(c2nncs2)CCN1[N+](=O)[O-]`, the “T2 sensor activation Q score” value was found to be 1.2.

As for `Cc1c(C(=O)c2ccccc2)c2ccccc2n1C`, the “T2 sensor activation Q score” value came to 1.75.

Regarding `C=Cc1cc(OC)c2c(c1)c(=O)oc1c2cc(OC)c2c(O)ccc(C3OC(C)C(O)C(C)(O)C3O)c21` (stereo not given), the “T2 sensor activation Q score” value is -0.15.

In the case of `CC12CCC3C(CCC4Cc5[nH]c6ccccc6c5CC43C)C1CCC2O` (stereo not given), the “T2 sensor activation Q score” value was 0.65.

As to `NCCCNCCSP(=O)(O)O`, the “T2 sensor activation Q score” value was -0.45.

For the molecule `CN1CCC(c2c[nH]c3ccccc23)C1` (stereo not given), the “T2 sensor activation Q score” value was 0.5.

Turning to `NN=C1C(Cl)=C(Cl)C(Cl)=C1Cl`, the “T2 sensor activation Q score” value is -0.35.

Take `CCCC(=O)N(C)C1=Nc2ccc(Cl)cc2C(c2ccccc2)=[N+]([O-])C1`: the “T2 sensor activation Q score” value turned out to be 0.

On to `COc1cc2c(cc1O)C[C@H]1c3c(cc(O)c(OC)c3-2)CCN1C`, for which the “T2 sensor activation Q score” value was 0.75.

Consider `CC(Cc1ccccc1)NC(N)=O` (stereo not given), for which the “T2 sensor activation Q score” value is 1.8.

Regarding `CC1CC(C)OP(=O)(OCCC#N)O1` (stereo not given), the “T2 sensor activation Q score” value is 0.35.

Consider `O=C1/C(=C\c2ccccc2)C2OCC=C3CN4CCC56c7ccccc7N1C5C2C3CC46` (stereo not given), for which the “T2 sensor activation Q score” value came to 0.15.

In the case of `CCC(N)Cc1c[nH]c2ccccc12` (stereo not given), the “T2 sensor activation Q score” value is 1.2.

With `CCC(C)c1cnc(CC(C)C)c(=O)n1O` (stereo not given), the “T2 sensor activation Q score” value was -0.75.

For the molecule `CN1CCN(c2ccc([N+](=O)[O-])c3no[n+]([O-])c23)CC1`, the “T2 sensor activation Q score” value worked out at 0.1.

Turning to `Cn1cnc([N+](=O)[O-])c1N=C(N)N`, the “T2 sensor activation Q score” value was 2.2.

Consider `O=C1N[C@H]2[C@H](O)[C@H](O)[C@@H](O)[C@H](O)[C@@H]2c2cc3c(c(O)c21)OCO3`, for which the “T2 sensor activation Q score” value worked out at 2.6.

As for `O=P(Oc1ccccc1)(Oc1ccccc1)c1ccccc1`, the “T2 sensor activation Q score” value was -3.1.

On to `O=C1C[C@@H]2OCC=C3C[N+]4([O-])CC[C@]56c7ccccc7N1[C@H]5[C@H]2[C@H]3C[C@@H]64` (stereo not given in full), for which the “T2 sensor activation Q score” value came out at 1.95.

Regarding `CC12CCC3C(CC=C4CC(O)CCC43C)C1C/C(=C\N1CCCC1)C2=O` (stereo not given), the “T2 sensor activation Q score” value was found to be 0.15.

As to `CN1CCN(c2nc(N)c(Br)c(Cl)n2)CC1`, the “T2 sensor activation Q score” value turned out to be 0.8.

In the case of `OCC1CN1C1CCCCC1` (stereo not given), the “T2 sensor activation Q score” value worked out at 2.1.

For `COc1ccc2c(c1)C13CCN(C)C(C2)C1CCC1(C3)OCCO1` (stereo not given), the “T2 sensor activation Q score” value is 2.

Regarding `COc1ccc(CCNC2(C#N)CCCCC2)cc1OC`, the “T2 sensor activation Q score” value was -0.65.
